Source: PubChem BioAssay (National Center for Advancing Translational Sciences (NCATS))
In the library only some 4.8% were active in any assay of this set; here they are far more common.
ATXN viability – Viability Counterscreen for Primary qHTS for Inhibitors of ATXN expression; 400,000 tested, 0.49% active; S2 cells (HEK-293 line with an ATXN2-luciferase reporter) viability, CellTiter-Fluor protease fluorescence, 24 h; Potency, µM (top dose mostly 56.7 µM), most hits filed as cytotoxic; AID 651635, 2014; note: nearly all actives have a fitted effect of over 40% in size
HepG2 tox – qHTS for Inhibitors of TGF-b: Cytotox Counterscreen. 410,000 tested, 0.76% active. HepG2 CAGA-GFP viability, ATP luminescence, 18 h. Potency, µM (titrated, usually from 46.1 µM), usual class: cytotoxic
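HepG2 CAGA-GFP cells (1000/well, DMEM with 1% FBS) received compound, then TGF-beta at 500 pg/mL final, and were incubated 18 hours at 37 degrees C. Viability was read by CellTiter-Glo luminescence. Media-only wells were set as complete cell-killing and DMSO as no toxicity.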
ATXN2 expr inh – Primary qHTS for Inhibitors of ATXN expression; HEK-293 ATXN2-luciferase reporter, luminescence, 24 h; Potency, µM (doses to about 57 µM), hits mostly inhibitors; 360,000 tested, 0.72% active; AID 1745845, 2022; note: nearly all actives have a fitted effect of over 55% in size
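ATXN2-luciferase reporter cells (luciferase flanked by upstream and downstream ATXN2 gene portions) were treated 24 h at 37 °C with compounds at up to 57 uM. SteadyGlo luminescence gave expression; GF-AFC fluorescence gave viability.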
D3 ag – qHTS of D3 Dopamine Receptor Agonist: qHTS. D(3) dopamine receptor (Homo sapiens), P35462. D3R DiscoveRx beta-arrestin cells, luminescence, 90 min. max activation, %. 410,000 tested, 0.58% active. AID 652048, 2013; in the data active = max activation above about 30%
Target sequence (P35462 whole entry, looked up): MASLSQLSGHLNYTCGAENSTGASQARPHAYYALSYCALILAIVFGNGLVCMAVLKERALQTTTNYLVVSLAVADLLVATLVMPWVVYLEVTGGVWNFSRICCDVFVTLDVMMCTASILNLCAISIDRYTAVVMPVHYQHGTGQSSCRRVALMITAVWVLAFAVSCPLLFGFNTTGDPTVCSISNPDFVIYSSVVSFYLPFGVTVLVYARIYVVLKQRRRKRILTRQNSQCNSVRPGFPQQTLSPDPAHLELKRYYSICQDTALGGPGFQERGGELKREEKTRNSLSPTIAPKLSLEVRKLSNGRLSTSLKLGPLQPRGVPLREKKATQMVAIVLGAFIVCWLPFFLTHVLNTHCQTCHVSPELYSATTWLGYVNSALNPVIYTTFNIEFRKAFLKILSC
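Agonist-mode cell screen: cells plated at 1500/well and incubated overnight at 37 °C, then exposed to library compounds for 90 min at 37 °C. Detection reagent was added for 30–60 min at room temperature, and luminescence was read.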
DRD3 antagonist – qHTS of D3 Dopamine Receptor Antagonist: qHTS; D(3) dopamine receptor (Homo sapiens), P35462; D3R cells, DiscoveRx beta-arrestin luminescence, antagonist mode; stronger effect = lower value; max response, negative = inhibition, %; 360,000 tested, 2.5% active; AID 652054, 2013; in the data active = max response below about -50%; inconclusive = no clear call, values can overlap the other calls
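Cells plated overnight at 1500 cells/well, then exposed to library compounds with dopamine controls for 90 minutes at 37 degrees C. DiscoveRx reagent added for 30–60 minutes at room temperature; luminescence read, quantitative HTS format.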
TGFb SMAD3 inh – qHTS for Inhibitors of TGF-b; Potency, µM (doses to about 46.1 µM), usual class: inhibitors; HepG2 CAGA-GFP TGF-b/SMAD3 reporter, GFP fluorescence, 18 h; TGF-beta stimulated, 500 pg/mL final; 410,000 tested, 1.2% active; note: nearly all actives have a fitted effect of over 65% in size
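Smad-responsive CAGA-GFP expression was quantified in HEPG2 cells exposed to compounds and 500 pg/mL final TGF-beta for 18 h at 37 degrees C; unstimulated wells defined full inhibition.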
Each line names hits and unclear results; the compound was inactive in the other large screens. Unless noted, calls come from the whole dose curve; as a rule, active = well fitted curve in the direction sought with a large enough effect; inconclusive = small, poorly fitted or top-dose-only effect, or another doubt; inactive = no such curve, though single readings can be large; an effect the other way counts as inactive or inconclusive.

COc1cc(-c2oc3ccc(C)cc3c(=O)c2O)cc(OC)c1OC	ATXN2 expr inh inconclusive, TGFb SMAD3 inh 2.5µM (no result: ATXN viability, DRD3 antagonist)
Cc1c(O)c(=O)n(-c2ccccc2)n1C	DRD3 antagonist -57
O=C(NCCCN1CCCC1)[C@H](CSCc1ccccc1)N1Cc2ccccc2C1=O	ATXN2 expr inh inconclusive, DRD3 antagonist -59.7
CCCC(=O)N1c2nc(-c3ccco3)nn2C2(CCCCC2)[C@@H]2CCCC[C@@H]21	TGFb SMAD3 inh inconclusive (no result: ATXN viability, ATXN2 expr inh, DRD3 antagonist)
CCCc1nc2oc3c(NCCN(C)C)ncnc3c2c2c1CCCC2	ATXN viability inconclusive, ATXN2 expr inh inconclusive, DRD3 antagonist -54, TGFb SMAD3 inh inconclusive
Cc1ccc(C#CC[N+]2(CC#Cc3ccc(C)cc3)CCCCC2)cc1	ATXN viability inconclusive, ATXN2 expr inh inconclusive, TGFb SMAD3 inh 20µM
CCCn1c(CCC(=O)O)ccc1-c1cccs1	none
Cc1cnc(-n2ncc(C(=O)N(CCO)C(C)C)c2-c2cccs2)nc1-c1ccc(F)cc1	none (no result: HepG2 tox, ATXN2 expr inh, D3 ag, DRD3 antagonist, TGFb SMAD3 inh)
CC1=C(C(=O)Nc2cccc(C(F)(F)F)c2)C2(CCN(C(C)C)CC2)OC1=O	none (no result: DRD3 antagonist)
CNC(=O)c1ccc(C)c(-n2c(C)cc(OCc3ccc(F)cc3F)c(Br)c2=O)c1	none (no result: ATXN viability, HepG2 tox, D3 ag, DRD3 antagonist, TGFb SMAD3 inh)
CC(C)CC(=O)N1C/C=C\C[C@@H](c2ccc(Cl)cc2)N(Cc2ccc(Cl)cc2)C(=O)[C@@H]1Cc1ccccc1	TGFb SMAD3 inh inconclusive (no result: ATXN viability, ATXN2 expr inh, D3 ag, DRD3 antagonist)
CCOc1cc(CNCCc2ccc(S(N)(=O)=O)cc2)cc(Cl)c1OCc1ccccc1	ATXN2 expr inh 20µM, TGFb SMAD3 inh inconclusive (no result: ATXN viability)
CCOc1ccc(NC(=O)N2CCN(S(=O)(=O)c3ccc4c(ccn4C)c3)CC2)cc1	none (no result: DRD3 antagonist)
COc1cc(NC(=O)c2cc(-c3cccnc3)nc3ccc(Br)cc23)cc(OC)c1	D3 ag 36
COc1ccc([C@H]2CC(=O)C=C(c3cc4ccccc4s3)C2)cc1OC	ATXN viability inconclusive, D3 ag 32
CC(C)CN(CC(C)C)c1ccc(/C=C/c2ccnc3ccccc23)cc1	none (no result: ATXN viability, ATXN2 expr inh, D3 ag, DRD3 antagonist)
CCc1nn2c(=O)cc(COC(=O)c3ccc(NC(=O)c4cccs4)cc3)nc2s1	none (no result: ATXN viability, ATXN2 expr inh, DRD3 antagonist)
COC(=O)c1ccccc1NC(=O)c1ncoc1-c1ccco1	none (no result: DRD3 antagonist)
CCc1ccc(CNC(=O)C2CCCN(c3nnc(C)c4c(C)n(-c5ccc(OC)cc5)nc34)C2)cc1 (stereo not given)	ATXN viability inconclusive, HepG2 tox 10µM, D3 ag 31, TGFb SMAD3 inh 11µM (no result: DRD3 antagonist)
C=C(C)Cn1c(SCC(=O)Nc2cccc(C)c2)nc2sc3c(c2c1=O)CCCC3	D3 ag 34 (no result: DRD3 antagonist)
Cc1nc2sc(C(=O)Nc3ccc(F)cc3)c(N)c2c(-c2ccc(Br)cc2)c1C(=O)Nc1ccc(Cl)cc1	none (no result: DRD3 antagonist)
COC(=O)c1c(C)nn(-c2ccc(F)cc2)c1-n1cccc1	none (no result: ATXN viability, ATXN2 expr inh, DRD3 antagonist, TGFb SMAD3 inh)
CCOc1ccc(S(=O)(=O)Nc2ccc3c(c2)n(C)c(=O)n3C)cc1	none
CSc1ccc(CNC(=O)C2CCCN(S(=O)(=O)N(C)c3ccc(F)cc3)C2)cc1 (stereo not given)	TGFb SMAD3 inh 4.5µM (no result: ATXN viability, ATXN2 expr inh, DRD3 antagonist)
COc1cccc(OC)c1OCCCCN1CCC(Cc2ccccc2)CC1	DRD3 antagonist -75.3
O=[N+]([O-])c1ccccc1C1Nc2cccc3cccc(c23)N1	ATXN viability inconclusive, ATXN2 expr inh inconclusive, DRD3 antagonist -104, TGFb SMAD3 inh inconclusive
COc1cc2c(cc1NC(=O)C(Cl)Cl)-c1ccc(NC(=O)C(Cl)Cl)cc1C2	HepG2 tox 7.9µM, DRD3 antagonist inconclusive, TGFb SMAD3 inh 4.5µM (no result: ATXN viability)
CCN1/C(=C/c2cccc[n+]2C)Sc2ccc(OC)cc21	TGFb SMAD3 inh 4µM (no result: ATXN2 expr inh)
O=C(NC(NC(=S)Nc1ccccc1C(=O)O)C(Cl)(Cl)Cl)c1cccc([N+](=O)[O-])c1 (stereo not given)	DRD3 antagonist -79
COc1cc(C(=O)N2CC(=O)Nc3ccc(C)cc3C2c2ccc(F)cc2)cc(OC)c1OC (stereo not given)	none (no result: DRD3 antagonist)
